# Source: PubChem BioAssay AID1508600 (Functional Genomics Laboratory (NCATS/FGL), 2020)
# About 3,700 (7%) of roughly 53,000 sequences were called active.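 How the source made its calls: active means gene knockdowns whose robust z-score for IL-1 alpha signal is at least 2 or at most -2, so actives lie on both sides; inactive means the rest.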 Only a selection was taken, and actives are over-represented in it overall.
# Assay: Components of the Cytosolic LPS Sensing Pathway: Gene Identification via Genome-wide siRNA Screen;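 further: robust z of the log signal after scaling to non-targeting control siRNA wells of the plate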
# Details: RAW264.7 macrophages, IL-1a HTRF, actives lie on both sides, screened at 100 nM (by protocol), cells primed 5 h with Pam3CSK4 first
# Outline: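 Mouse macrophage line RAW264.7 is transfected with siRNA (100 nM final), grown 48h, primed with TLR ligand Pam3CSK4 5 h and given intracellular LipidA 24 h. IL-1a in supernatant is read by HTRF and viability by luminescence.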
row,Sequence,z-score
1,GGCUGUAAUGAGGACUGAUTT against Ss18l2,3.25 (active)
2,GGAGAUCAUCCACUUCCAGTT against Dbh,2.06 (active)
3,GGCCCUCAUGAUUGCUAUGTT against Nek8,-0.722 (inactive)
4,CCAAGCCUCCAAUGGUCAGTT against Stat6,-0.623 (inactive)
5,GGGUGAUAAAAUUCAGAUUTT against Gpr88,2.07 (active)
6,GCUAUAAGGCUUAAUAGGGTT against Dleu7,1.97 (inactive)
7,CCUACAGUACUUCAAGCGGTT against Hip1,-1.37 (inactive)
8,GGUUCACUCUGAAGACACCTT against Pkig,0.0516 (inactive)
9,GGAGACCUCAGCUGAUAUUTT against Tmem109,0.51 (inactive)
10,GGUCAUGGAUCAGAAAGAATT against Hnrnpd,0.297 (inactive)
11,GGACAUGGUCCUUCCUAAATT against Arl8b,0.944 (inactive)
12,GCUCGAAAACUGAGAGUUATT against Pcdhgb1,3.32 (active)
13,CGGCAAGCCCAAAAAGGUCTT against Dlx3,-2.34 (active)
14,GCUCUAGGAAUCCAAAUAUTT against 9930014A18Rik,0.8 (inactive)
15,GGGUUUUAUCAGCUAAAAATT against Plppr4,2.29 (active)
16,CGUGAACUUUCAGAGCAGGTT against Rrp36,0.124 (inactive)
17,GCUGUUGCUGGCUAUUCUGTT against Eef2kmt,-2.3 (active)
18,GGUACCUAUGCCAGUUUUGTT against Aqp12,2.89 (active)
19,CCUUGUUUUUCACAAAUCATT against Usp7,-0.182 (inactive)
20,GGAUGUGUGUGUCUCCUCATT against Prr9,-0.256 (inactive)
21,GGAGAAGAUUUUCUGUAUCTT against Atp13a5,0.545 (inactive)
22,CACGGUACAGUACGAUUGATT against Rcan2,0.143 (inactive)

row,Sequence,z-score
1,GGAGGAAUUUCAAAUACUATT against A530032D15Rik,0.853 (inactive)
2,CCUUAAUCCAAACAAGUCUTT against Ncl,1.08 (inactive)
3,CCUUUGAAAAAGCUUGCCATT against Tor1aip2,0.0385 (inactive)
4,GGUACAGAAACAGUUAGUUTT against Olfr432,0.328 (inactive)
5,GGGUUCAAGAGAUGAUAUUTT against Usp11,0.245 (inactive)
6,GGAUCAUGGAUAUACCACCTT against Smarcb1,-1.72 (inactive)
7,GGAAGAGCAUGAGUCGUUUTT against Scarb2,-0.122 (inactive)
8,GCAGAAGUGCUAUUCUUGUTT against Cnbp,0.108 (inactive)
9,GGAUUACGCAGAUUCCAUUTT against Rab22a,-0.474 (inactive)
10,GGCUAUGGAAACCACCACATT against Nrg3,-1.21 (inactive)
11,GGACAGAGAUCAAUAUUAATT against Rxfp3,-0.0718 (inactive)
12,GGAGCAACAGCCAAAUACCTT against Hmgb4,2.39 (active)
13,GCUUUUAGAAUAAAGCUGATT against Fgl2,0.75 (inactive)
14,CCAAGUCUUUGCCUACGUGTT against Dsn1,2.39 (active)
15,CGCAGGUGAGAGCAAUGUUTT against Lrrn4cl,-1.35 (inactive)
16,GGGUUCAAUAACCACAUCATT against Ttc13,-2.13 (active)
17,GGGAAAGAGAAAUUUAAAGTT against Kcne4,1.3 (inactive)
18,GGAGAGCGAAGAAAAAAUGTT against Birc2,-0.852 (inactive)
19,GGAUAUCUCACUGCUUUUATT against Mpp5,2.13 (active)
20,CCCAGCUCAGGUUUCUAUGTT against Dact2,0.0333 (inactive)
21,GGCCAUGGUUUCAAAAACATT against Rspo2,-1.33 (inactive)
22,GCAUGAAUUCAAAUUGCCATT against Adgrl4,-0.981 (inactive)

row,Sequence,z-score
1,GGUCACCACUCCAUAUUCUTT against Vsir,-0.561 (inactive)
2,CGAAGAUUACCUUUCAAGATT against St6galnac3,0.371 (inactive)
3,CCAUGACAUUUCCUAAGUUTT against Sall3,-0.2 (inactive)
4,UAAGGCCAUCUAGUGGAGATT against C8g,-0.199 (inactive)
5,CCACUAAUUACAGUAACAUTT against Akr1c20,-1.11 (inactive)
6,GGGCCUUAAUUUUCCUUUUTT against Podxl,-0.107 (inactive)
7,GGAGUUUGAACAAGAAAUATT against Prss12,1.11 (inactive)
8,GCCUGAGAAGAUAGACUGATT against Pigs,0.114 (inactive)
9,CGGUUGUCUUCCUCUUAGUTT against Fzd5,-0.52 (inactive)
10,GGUGACUUGGAAGAGCCCATT against Il1rapl2,-0.637 (inactive)
11,GGGUAUGGUUCUGUUGGCATT against Pxmp4,-1.45 (inactive)
12,AUGCUUUGAUCAGUAUGAATT against Vmn1r188,-2.38 (active)
13,GGCUAAGGGUAACGUGCUGTT against Bri3,-0.263 (inactive)
14,GCCUUGACAGAGGUAUUGATT against Ovgp1,-1.46 (inactive)
15,GCUCUCUCUCAUUGAUCUCTT against Olfr697,-1.63 (inactive)
16,GCACUGGAAAAUUUCUAAUTT against Vmn2r7,-0.0531 (inactive)
17,GCUUUCUGAAGUAGCAAAGTT against Nit2,0.42 (inactive)
18,CCACUACAACAACACUUAUTT against Keg1,0.84 (inactive)
19,CCAGUACUCGUUUCACUUATT against Mrpl15,0.374 (inactive)
20,GUUUGGCCGAGUUCAUUUCTT against Pigu,0.759 (inactive)
21,GGAAGAAGAAGACCAGGGATT against Parvb,-0.0188 (inactive)
22,GUAGUUAGGAACUCUUGCUTT against Thnsl2,-0.086 (inactive)

row,Sequence,z-score
1,GGAUGAAGAACCACUCAAATT against Ankzf1,-1.06 (inactive)
2,GGAGAACACUUUAAUGCUGTT against Ovch2,0.00992 (inactive)
3,GGAUCUGAAGCUGAUUACATT against Clca2,2.47 (active)
4,CUUGGUGGAUGAAAGAUUCTT against Tdpoz2,-0.776 (inactive)
5,CCCUGAUGACAGAAGAAUCTT against Tyms,-0.802 (inactive)
6,GGCCUCCAAAUGAACAGCATT against Trmt61a,-0.365 (inactive)
7,CCCUAACAUACUGGAGCUATT against Erfe,3.56 (active)
8,GGAGGAGUAUGAAGAGCUGTT against Poc5,-0.0911 (inactive)
9,CCAGCUUGUUACUAAGUAATT against Mgat3,-0.227 (inactive)
10,CCCAGGUCCUACCUUCUUUTT against Ppcdc,-2.1 (active)
11,GCUCCAGAAUAUAUUGUUCTT against Arfgap3,1.39 (inactive)
12,GGCAGAUGAUCCCGGGAUUTT against Clvs1,0.545 (inactive)
13,GGAGGACGUGAACUUUGACTT against Stk32c,0.648 (inactive)
14,GCGACAAUAUGAGUCACCUTT against Fsd1,-2.07 (active)
15,GGAAGGUAAUUGCUUUUAGTT against Gmeb1,0.533 (inactive)
16,GCUCGAGAGUACUGUAGGCTT against Kat8,-2.41 (active)
17,GUUUCCAUAUCCUUUAAGUTT against Lilr4b,1.23 (inactive)
18,GGAGACCAAAAAGAAAUAATT against Cmas,0.622 (inactive)
19,GCUCACAUGUUUUAGGUGATT against Poc5,0.756 (inactive)
20,GCCAUACAUAAACUACAAUTT against Gulo,-0.175 (inactive)
21,GGAGCUCUCGAAGGAUUGUTT against Eda2r,-0.768 (inactive)
22,GCUUUGAAAUCUGAAUCAGTT against Terf2,2.06 (active)

row,Sequence,z-score
1,GGAACCAAGCCAUGAUUUUTT against Mrgprb2,0.646 (inactive)
2,GGGCUAUCGGUUGACAAAUTT against Riok2,1.67 (inactive)
3,CGGUUCUUUUACCAAGAUCTT against Jak3,-0.781 (inactive)
4,GCACGAAGAACCACACAAGTT against Sp110,2.37 (active)
5,GCAUCAAAAUCGGUUUCUGTT against Lkaaear1,0.759 (inactive)
6,GGAAUUAACAGAGAAGAAATT against Rgs13,-0.848 (inactive)
7,GGCCUUACCAAAUGGAAGUTT against Ifih1,2.89 (active)
8,CCCAUAACCAGAAUUAAAGTT against Wdr64,0.454 (inactive)
9,CCUACUCGUGUCGUGAUAATT against Rxrb,-0.841 (inactive)
10,GGAAAUGAUACAUUUGUGATT against Mre11a,-0.256 (inactive)
11,GGAACUGGAUCCUAGGAUATT against Sh3bp5l,-1.35 (inactive)
12,GCAGGUUGAACGACAGCGUTT against Dph5,-0.349 (inactive)
13,GGACUAUGGCUCAGCACUCTT against Ttyh1,-0.394 (inactive)
14,GGACUGUUUACUCAGCUCATT against Slc25a33,-2.02 (active)
15,GGAACCUCCUUAUUCAAUGTT against Rspry1,0.0592 (inactive)
16,GGUAUUCUUUGAAGAAAACTT against Tbc1d14,1.17 (inactive)
17,GCUUGAGUAGUGCAGAAACTT against Jmjd1c,-1.15 (inactive)
18,GGAUCUUCAGGAAAACAGATT against Fam181b,-0.955 (inactive)
19,GCCACAGAGCUAGACUGUCTT against Wdr86,0.241 (inactive)
20,GGGAUGAUUUUGAGAUUUUTT against Dmpk,2.74 (active)
